Screening results: PubChem BioAssay, National Center for Advancing Translational Sciences (NCATS)
Shown are actives, neighbours in structure and some others; about 20% of the full set was active somewhere.
Pf growth 48h = Primary qHTS for delayed death inhibitors of the malarial parasite plastid, 48 hour incubation. AID 504832, 2011. hit rate 5.9% among 310,000. P. falciparum luciferase growth in erythrocytes, 48 h. Potency, µM (doses to about 28.7 µM), actives largely listed as inhibitors
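Here the parasites carry a stable luciferase gene and grow inside erythrocytes in Albumax-based RPMI medium with compound for one erythrocytic cycle. Activity is scored as loss of luminescent signal.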
HCMV inh = qHTS Assay for inhibitors of the human cytomegalovirus (HCMV) | AID 1259415, 2018 | HFF cells, HCMV-luciferase reporter, 72 h; active compounds read low | activity change, negative = inhibition, % at 57.5 µM | hit rate 4.5% among 410,000; in the data active means activity change below about -60%; inconclusive means no clear call, values can overlap the other calls; inactive means above about -39%
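Inhibition of viral replication was scored as loss of reporter luminescence in HFFs infected with HCMV-luciferase (MOI 1 PFU/cell) for 72 h; compounds tested at 2 doses, normalized to buffer and Salinomycin controls.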
Shiga inhibitor = A qHTS for Small Molecule Inhibitors of Shiga Toxin | Vero cells, Shiga toxin protein synthesis inhibition reporter | inhibition, % at 38.7 µM | hit rate 9.2% among 290,000 | AID 2315, 2010; in the data active means inhibition mostly above about 28%, no sharp cut-off; inactive means mostly below about 43%
Pf growth 96h = Primary qHTS for delayed death inhibitors of the malarial parasite plastid, 96 hour incubation. Potency, µM (doses to about 28.7 µM), hits mostly inhibitors. hit rate 6.9% among 320,000. P. falciparum luciferase reporter growth, 96 h
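Delayed-death screen, second-generation endpoint: infected erythrocytes, 2% hematocrit, 0.05% parasitemia final; 96 hours at 37 C, 5% CO2; luciferase detection reagent; luminescence decrease equals reduced growth.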
Cycloheximide cs = Cycloheximide Counterscreen for Small Molecule Inhibitors of Shiga Toxin; cell reporter, cycloheximide protein synthesis inhibition counterscreen; max response, %; hit rate 12% among 300,000; AID 2314, 2010; in the data active means max response mostly above about 13%, no sharp cut-off; inactive means mostly below about 14%; further: read at 38.3 µM for the half of the compounds with a filed dose
Each line names hits and unclear results; the compound was inactive in the other large screens. Unless noted, the call rests on the fitted dose curve; in most records, active means well fitted inhibition curve with a large enough effect; inconclusive means small, poorly fitted or top-dose-only effect, or another doubt; inactive means no such curve, though single readings can be large or run the other way.

O=C(NCCOc1cccc2cccnc12)c1cccs1	Shiga inhibitor 46
COCCNC(=O)/C(C#N)=C/c1ccc(O)cc1	Cycloheximide cs 18.8
CCN(CC)c1ccc(NC(=O)C(Cc2ccccc2)NS(=O)(=O)c2ccc(Br)s2)c(C)c1 (stereo unspecified)	none (no result: Pf growth 48h, Shiga inhibitor, Pf growth 96h, Cycloheximide cs)
O=C(Nc1ccc(-c2nc3cccnc3s2)cc1)c1cccnc1Cl	Shiga inhibitor 57.5, Cycloheximide cs 66.4
Cc1noc(C)c1C(=O)N1CCc2ccccc21	none (no result: Pf growth 96h)
Cc1ccc(OCC(=O)N/N=C\c2cccn2C)c([N+](=O)[O-])c1	Shiga inhibitor 42.0, Cycloheximide cs 31.7
O=C1C=CN(S(=O)(=O)c2ccc(F)cc2)C(c2cccs2)C1 (stereo unspecified)	none (no result: Pf growth 48h, Shiga inhibitor, Pf growth 96h, Cycloheximide cs)
COCc1c(C(=O)N2CCc3ccccc32)oc2ccccc12	Shiga inhibitor 70
Cc1ccccc1-c1nc(CN2CCCC2c2ccc(F)cc2)c(C)o1 (stereo unspecified)	Pf growth 48h 10µM
COc1cccc(C(=O)c2sc(NC(C)C)nc2N)c1	Pf growth 48h inconclusive, HCMV inh -97, Shiga inhibitor 51, Pf growth 96h inconclusive, Cycloheximide cs 36
CSc1ncccc1C(=O)OCC(=O)C(C)(C)C	none
Cc1cccc(/C=C(\c2nc3ccccc3[nH]2)S(=O)(=O)c2ccccc2)c1	Pf growth 48h 3.7µM, HCMV inh -98, Pf growth 96h inconclusive
CCOC(=O)C1CCN(c2nc(C)cc(C)c2C#N)CC1	none
COc1cc(C)ccc1OCCOCCOc1ccccc1[N+](=O)[O-]	Cycloheximide cs 22
Cc1cc(C(=O)CN2C(=O)C(=O)N(C3CCCC3)C2=O)c(C)n1-c1ccc(F)cc1	Pf growth 48h inconclusive
c1coc(C2Nc3ccccc3-c3nc4ccccc4n32)c1 (stereo unspecified)	Shiga inhibitor 62.8, Cycloheximide cs 31.0
Cc1c(CC(=O)O)c(=O)oc2c(C)c(OCc3ccccc3Br)ccc12	none
CC1(C(=O)Nc2ccc(Cl)c(Cl)c2)CCN1CCc1ccccc1 (stereo unspecified)	none (no result: Pf growth 48h, Shiga inhibitor, Pf growth 96h, Cycloheximide cs)
O=C(Nc1ccc2c(c1)OCCO2)c1ccc(NC(=O)C2CCCO2)cc1 (stereo unspecified)	Cycloheximide cs 23
COC(=O)c1ccc(N2C(=O)Nc3ccccc3N2O)cc1	none
O=C(/C=C\c1ccc(-c2cccc([N+](=O)[O-])c2)o1)N1CCOCC1	Shiga inhibitor 61, Cycloheximide cs 37
Cc1ccccc1OCC(=O)Nc1nnc(C2CCCCC2)s1	none
CCOCCc1nn2c(=O)cc(COC(=O)CNC(=O)c3cccc(C)c3)nc2s1	none (no result: Pf growth 48h, Shiga inhibitor, Pf growth 96h, Cycloheximide cs)
CC(=O)NC1C(=O)N(CCc2ccccc2)c2ccc(Br)cc21 (stereo unspecified)	Pf growth 96h 1.9µM (no result: Pf growth 48h)
O=S(=O)(c1ccc(Cl)cc1)c1snnc1-c1ccccc1	HCMV inh -104, Pf growth 96h inconclusive (no result: Pf growth 48h)
COc1ccc(Nc2oc(COc3ccc(Cl)cc3)nc2C#N)cc1	Pf growth 48h inconclusive, HCMV inh -78
O=C(CNC(=O)c1ccc2c(c1)OCCO2)N/N=C/c1ccc(Cl)cc1	none
COc1cccc(C(=O)c2ncc(C(F)(F)F)cc2Cl)c1	Shiga inhibitor 34, Pf growth 96h inconclusive
CN1CCCN(Cc2nc(-c3cccc(C(F)(F)F)c3)no2)CC1	Pf growth 96h 12µM, Cycloheximide cs 16
O=C(NCC(=O)N1CCCCCCC1)c1cccc([N+](=O)[O-])c1	none (no result: Shiga inhibitor, Cycloheximide cs)
COCCNC(=O)/C(C#N)=C/c1ccc(O)c([N+](=O)[O-])c1	none
O=C(Oc1cccc2cccnc12)c1ccc2c(c1)OCCO2	Shiga inhibitor 84, Cycloheximide cs 70
COc1ccc(C)cc1NC(=O)c1ccc2c(=O)n3c(nc2c1)CCCCC3	Pf growth 48h inconclusive, HCMV inh inconclusive, Pf growth 96h inconclusive
COc1ccc(N2CCN(C(=O)CCCCCn3c(=S)[nH]c4cc5c(cc4c3=O)OCO5)CC2)cc1	Pf growth 48h inconclusive, Pf growth 96h inconclusive (no result: HCMV inh)
COc1ccc(NS(=O)(=O)c2ccc(OCC(=O)N3CCOCC3)cc2)cc1	none
O=C(CF)NC(NC(=S)Nc1cccc([N+](=O)[O-])c1)C(Cl)(Cl)Cl (stereo unspecified)	HCMV inh -70
Cc1nc(CN2CCOCC2)cc(=O)[nH]1	none
CCCCCn1cnc2c(sc3nc4c(cc32)CSC(C)(C)C4)c1=O	Shiga inhibitor 149.6, Cycloheximide cs 61.3
CCc1ccc(NC(=O)C(CC)Sc2nc3cc4c(cc3c(=O)n2Cc2ccco2)OCO4)cc1 (stereo unspecified)	HCMV inh inconclusive, Pf growth 96h 2.62µM (no result: Pf growth 48h)
COc1cccc(-c2cc(C(=O)NC3CCCC3)no2)c1	Shiga inhibitor 145.1, Cycloheximide cs 46.5 (no result: Pf growth 96h)
Cc1ccc(C(=O)/C=C/Nc2cccc(O)c2)cc1	Cycloheximide cs 9.7
COCCN1C(=O)c2ccccc2C(C(=O)NCCCN2CCCC2)C1c1c[nH]c2ccccc12 (stereo unspecified)	Pf growth 48h 13µM
N#CC1=C(N)NC(SCC(=O)O)=C(C#N)C12CCCC2	none
O=C(NCCN1CCN(S(=O)(=O)c2ccccc2)CC1)C(=O)Nc1ccc(F)cc1	none
COc1ccc(-n2nc(C(=O)NCC(=O)N3CCC(C)CC3)c3ccccc3c2=O)cc1Cl	Shiga inhibitor 49.2
CCN1CCCC1Cn1cnc2c([nH]c3ccc(Cl)cc32)c1=O (stereo unspecified)	none
CC1(C)CC(NC(=O)c2ccc(-c3ccc([N+](=O)[O-])cc3)o2)CC(C)(C)N1	Pf growth 48h 10µM, Pf growth 96h inconclusive
CCOC(=O)c1c(S(=O)(=O)NCC2CCN(Cc3cccc(F)c3)CC2)c(C)n(C)c1C	none
CCc1nc2sc3c(=O)[nH]cnc3c2c2c1CSC(C)(C)C2	Pf growth 96h inconclusive
COc1ccc(C(=O)c2cc3c(cc2[N+](=O)[O-])OCCO3)cc1	none
Cc1ccc2oc(-c3ccco3)nc2c1	Shiga inhibitor 101, Cycloheximide cs 42
CC1CCN(CCCNC(=O)c2cc3c(=O)n(C)c4ccccc4c3n2C)CC1	Pf growth 96h 7.4µM (no result: Pf growth 48h)
CN(C)Cc1c(O)ccc2[nH]cnc12	HCMV inh -95 (no result: Pf growth 96h)
CC1CCCCN1C(=O)c1cc(S(=O)(=O)N2CCCCC2)c[nH]1 (stereo unspecified)	none
Cc1ccc(-c2nc3c4ccccc4ccn3c2Cc2cccc(F)c2)cc1	none (no result: Pf growth 48h, Shiga inhibitor, Pf growth 96h, Cycloheximide cs)
CCOc1ccccc1-n1c(SCC(N)=O)nnc1-c1ccccc1	none (no result: Pf growth 96h)
CCN(CC)CCn1c(=N)n(CCOc2ccccc2)c2ccccc21	HCMV inh inconclusive, Pf growth 96h 8.3µM (no result: Pf growth 48h)
